# Measurements: the supplement of paper PMC6555819
# Experiments:
# Assay in all cases: PBM binding z-score (relative to random genomic background probes); higher = stronger binding; sequences stand for … in GC…GCGATTGACAGCGTAGAATGAAGG
# [1] = test system: FXR:RXRa (NR concentration 270 nM, RXRa partner concentration 90 nM)
# In short: (§1)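 Custom Agilent 4×180K protein-binding microarrays carried double-stranded probes. Their 34-nt variable regions held direct-repeat seeds, single-nucleotide variants, half-site ablations and random human genomic background sequences. Arrays were incubated 1 h with ligand-free nuclear receptor dimers in PBS pH 7.4, 2% milk, 0.02% Triton X-100, 1 mM DTT, 0.2 mg/mL BSA and 0.4 mg/ml salmon testes DNA. Antibodies against each partner (one per run) detected binding, and scanned fluorescence was regression-normalized. Binding z-scores use random background probes as reference.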
# [2] = test system: LXRa:RXRa (NR concentration 270 nM, RXRa partner concentration 90 nM)
# In short: as §1
# [3] = test system: LXRa homodimer (NR concentration 270 nM)
# In short: as §1
# [4] = test system: LXRb:RXRa (NR concentration 270 nM, RXRa partner concentration 90 nM)
# In short: as §1
# [5] = test system: LXRb homodimer (NR concentration 270 nM)
# In short: as §1
# [6] = test system: PPARa:RXRa (NR concentration 270 nM, RXRa partner concentration 90 nM)
# In short: as §1
# [7] = test system: PPARg:RXRa (NR concentration 180 nM, RXRa partner concentration 90 nM)
# In short: as §1
# [8] = test system: PPARg:RXRa 270nM:90nM, anti-RXR (NR concentration 270 nM, RXRa partner concentration 90 nM)
# In short: as §1
# [9] = test system: PPARg:RXRa 30nM:10nM, anti-RXR (NR concentration 30 nM, RXRa partner concentration 10 nM)
# In short: as §1
# [10] = test system: PPARg:RXRa 90nM:30nM, anti-RXR (NR concentration 90 nM, RXRa partner concentration 30 nM)
# In short: as §1
# [11] = test system: PPARg:RXRa DBDmut IVT, anti-RXR (DBD mutation: RXRa K156A/R161A, NR concentration 270 nM, RXRa partner concentration 90 nM)
# In short: as §1
# [12] = test system: PPARg:RXRa IVT, anti-PPARg (NR concentration 270 nM, RXRa partner concentration 90 nM)
# In short: as §1
# [13] = test system: PPARg DBDmut:RXRa IVT, anti-PPARg (DBD mutation: PPARg1 K132A/R137A, NR concentration 270 nM, RXRa partner concentration 90 nM)
# In short: as §1
# [14] = test system: PPARg DBDmut IVT, anti-PPARg (DBD mutation: PPARg1 K132A/R137A, NR concentration 270 nM)
# In short: as §1
# [15] = test system: PPARg homodimer (NR concentration 180 nM)
# In short: as §1
# [16] = test system: PXR:RXRa (NR concentration 270 nM, RXRa partner concentration 90 nM)
# In short: as §1
# [17] = test system: PXR homodimer (NR concentration 270 nM)
# In short: as §1
# [18] = test system: RARa:RXR (NR concentration 270 nM, RXRa partner concentration 90 nM)
# In short: as §1
# [19] = test system: RARa homodimer (NR concentration 270 nM)
# In short: as §1
# [20] = test system: RARb:RXRa (NR concentration 270 nM, RXRa partner concentration 90 nM)
# In short: as §1
Sequence,PBM binding z-score [1],PBM binding z-score [2],PBM binding z-score [3],PBM binding z-score [4],PBM binding z-score [5],PBM binding z-score [6],PBM binding z-score [7],PBM binding z-score [8],PBM binding z-score [9],PBM binding z-score [10],PBM binding z-score [11],PBM binding z-score [12],PBM binding z-score [13],PBM binding z-score [14],PBM binding z-score [15],PBM binding z-score [16],PBM binding z-score [17],PBM binding z-score [18],PBM binding z-score [19],PBM binding z-score [20]
CGAATTAGGTCAAGGACAGTGAATCTCCGCACGC,4,2.54,0.286,1.97,0.123,4.92,6.8,6.22,3.82,5.57,8.12,8.06,3.79,1.82,1.89,1.28,0.205,2.79,0.19,4.18
AGAATGATGTTATTAAGATCAGGGAATTGCGGTC,-0.0815,-0.447,6.67e-05,-0.339,-0.205,0.0831,0.179,-0.306,-0.179,-0.208,-0.219,0.135,0.648,0.441,0.197,-0.0155,-0.0811,0.136,0.841,-0.333
TCATATAGATAATACAGGTGAAAGTCGGCATCTA,1.28,0.946,0.247,1.08,0.215,1.53,1.36,2.47,4.31,3.51,2.86,1.53,1.59,1.15,0.855,0.717,0.495,1.04,2.03,0.481
GCGACTGCGGCAAAGCAGGTTACCATAAGGTTGG,-0.436,-0.494,-0.713,-0.429,-1.51,0.0395,0.3,-0.534,-0.785,-0.92,-0.386,-0.26,-0.756,-1.23,-0.726,-0.186,-0.666,0.143,-1.11,-0.06
CGAACTAGGTCACGAAAGGTCAAAGTCGAATGAC,7.73,8.18,7.39,7.24,2.38,6.49,10.5,8.46,6.75,8.51,8.45,8.7,0.767,1.32,5.63,7.14,3.35,7.72,2.82,5.68
ACAGACAGATGAGTGAAGGTAACTCAGCTGGACG,0.536,-0.0158,-0.336,-0.328,-0.174,-0.0253,0.883,0.561,0.259,0.0616,-0.101,0.00181,0.781,0.138,0.692,-0.0478,0.186,0.101,0.524,-0.14
AGAATGAGGTTATACGTCGATCAGGGAAGAAAGT,2.16,1.54,-0.164,1.29,0.0862,3.16,2.32,2.99,1.45,2.25,2.6,2.09,0.671,0.354,0.876,0.925,0.396,1.51,0.313,1.34
TCATGTAGATCAGCAGGTTAAGAAAGCTGGCCAA,-0.0707,0.39,-0.338,0.259,-0.58,0.606,-0.175,1.5,2.67,2.16,1.87,0.284,-0.501,-0.804,0.238,0.193,0.00655,0.125,-0.0627,0.286
GCTTGCAGATCAAGGTTAAGAAAGACTAAGCTAA,-0.109,0.424,-0.386,0.358,-0.936,1.25,0.0724,0.872,0.0105,0.351,0.163,0.227,-0.556,-0.251,-0.687,0.18,-0.42,0.588,-0.293,0.686
CAAACTAGATCACGAAAGGTCAAAGTCGAATGAC,5.13,5.95,5.88,5.7,2.42,5.61,4.16,5.04,2.26,3.98,3.85,4.1,1.64,2.11,4.54,5.85,2.42,6.41,2.84,4.5
TATACAGGTTCAAAGGCCAGAGTACGAATGTCGA,3.17,4.13,2.06,2.27,1.19,3.41,2.89,3.54,1.9,2.88,0.255,1.44,0.672,0.97,1.53,2.53,1.35,2.91,1.41,2.2
TCTTGTAGATCAAAGGTTAACAAAGCCGAAGCCT,1.99,2.08,-0.0148,2.16,0.107,4.9,8.48,8.41,7.57,9.81,2.15,4.38,1.04,0.514,1.03,2.26,0.125,3.03,1.01,2.09
TGTCAAAGTTCAAAGGTAACGGAAGTATCCACAC,7.08,6.74,4.4,4.82,1.8,6.04,8.79,7.85,5.15,7.21,0.604,4.88,1.63,2.48,3.69,5.74,3.74,6.93,1.65,5.07
AATACAGGGTCACTAGGCCAGAGTAGGTACGAAT,6.37,5.07,0.678,3.95,0.879,6.03,8.23,6.72,3.56,5.66,3.83,5.94,2.04,1.71,2.24,3.28,0.432,4.51,0.176,4.39
TCTAGTTGGTCACGGAGTTCACACACGACGGGTA,1.65,2.17,2.34,1.88,0.263,2.63,1.88,2.66,3.07,2.99,2.4,2.92,1.45,0.822,1.92,4.53,3.62,2.15,0.649,2.87
CCTACTAGGCCAAAAAGGTCATTGATGCCGATAA,3.79,4.67,3.6,4.54,0.985,4.84,3.56,4.24,1.54,3.67,5.03,4.58,-0.262,-0.187,2.71,4.88,5.01,5,1.4,4.09
TCTAGTGGGTCACGGAGGTCACACACGACGGGTA,6.17,5.14,2.85,4.62,0.568,5.74,9.39,7.63,5.61,7.51,7.01,7.92,1.74,0.78,4.58,5.92,5.35,6.43,2.44,4.78
GCGACTGGGGCAAAGCAGGTTAACATAAGGTTGG,0.921,0.436,-0.346,0.261,-1.01,1.41,1.62,1.19,0.0162,0.614,4.62,3.42,-0.747,-0.874,0.353,0.721,-0.496,1.1,-0.822,1.05
TAGCCTAGGTCATTAGGCCAGTATAGTACGCATC,3.64,2.91,0.7,1.88,0.111,3.31,3.34,3.34,1.05,2.14,2.12,3.88,0.301,-0.52,1.19,0.87,-0.114,1.79,0.0486,3.24
CCTAGTTGATCAAGGTCACACACGCTATAGGTAC,4.38,4.15,2.75,4.06,1.42,4.36,2.96,3.19,1.28,2.24,2.26,3.44,1.49,1.07,3.39,4.28,3.62,4.24,2.05,3.95
ATATGTAGGTTAGCTGGGGTCATACAGACTAGGC,5.27,5.79,2.45,4.74,0.852,5.2,6,5.38,2.74,4.94,6.97,6.06,1.52,1.48,2.67,6.28,3.07,5.89,1.68,3.13
CAAACTAGGTCACGAAAAGTCAAAGTCGAATGAC,4.52,5.32,0.989,3.22,0.716,5.53,9.43,7.43,5.91,7.51,8,9.2,4.41,4.13,2.52,2.27,0.426,3.44,0.939,4.58
CCTACTTGGTCAAGGTCACACACGCTATAGGTAC,4.25,4.24,2.32,4.05,1.7,4.33,3.75,3.87,1.38,2.72,2.5,3.56,0.858,1.02,3.34,4.31,1.72,4.29,2.21,4.18
TCATATAGGTAATACAAGTGAAAGTCGGCATCTA,1.52,1.28,0.46,1.17,0.185,1.59,1.39,2.52,4.29,3.28,4.19,2.25,0.992,1.83,1.46,0.916,0.336,1.3,1.79,0.7
CTCGAAAGGTCGGTTCAGGTGAGTATACGGATAA,2.48,1.92,0.307,1.74,0.00585,2.86,0.546,1.36,0.0497,0.769,0.179,0.896,0.489,0.134,0.753,2.53,0.887,2.11,0.864,2.96
CGAACTTGGTCATCCAGGACAGTGAATACATTGA,0.205,-0.0973,-0.0371,-0.13,-0.606,0.208,0.624,-0.0338,0.133,-0.228,1.09,1.08,0.648,0.367,-0.34,0.166,0.269,0.326,-0.093,1.23
